Compounds with a hit are over-represented: about 2.8% of the library has one in this group of screens.
CtBP-E1A inh – inhibitors of CtBP/E1A interaction; AlphaScreen GST-E1A/His-CtBP binding, 1536-well; active compounds read low; activity change, % (no concentration beside the values); hit rate 0.49% among 340,000; AID 651724; in the data active = activity change below about -65%; inconclusive = mostly about -30% to -63%; note: % is set by controls: 0 for no effect and ±100 for the full control effect
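In 5 uL wells, 23 nL compound meets equimolar GST-E1A and His-CtBP (5X stock 125 nM each) for 2 h, 37 °C. Beads (5X, 50 ug/mL) then 1 h, 37 °C, dark.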
Six1-Eya2 blk – Six1/Eya2 interaction inhibition; AlphaScreen GST-Six1/His-Eya2 binding, biochemical; active compounds read low; activity change, % (concentration not given with the values); hit rate 0.56% among 360,000; AID 651725; in the data active = activity change below about -65%; inconclusive = mostly about -30% to -63%; note: % is set by controls: 0 for no effect and ±100 for the full control effect
Target sequence (O00167 whole entry, looked up): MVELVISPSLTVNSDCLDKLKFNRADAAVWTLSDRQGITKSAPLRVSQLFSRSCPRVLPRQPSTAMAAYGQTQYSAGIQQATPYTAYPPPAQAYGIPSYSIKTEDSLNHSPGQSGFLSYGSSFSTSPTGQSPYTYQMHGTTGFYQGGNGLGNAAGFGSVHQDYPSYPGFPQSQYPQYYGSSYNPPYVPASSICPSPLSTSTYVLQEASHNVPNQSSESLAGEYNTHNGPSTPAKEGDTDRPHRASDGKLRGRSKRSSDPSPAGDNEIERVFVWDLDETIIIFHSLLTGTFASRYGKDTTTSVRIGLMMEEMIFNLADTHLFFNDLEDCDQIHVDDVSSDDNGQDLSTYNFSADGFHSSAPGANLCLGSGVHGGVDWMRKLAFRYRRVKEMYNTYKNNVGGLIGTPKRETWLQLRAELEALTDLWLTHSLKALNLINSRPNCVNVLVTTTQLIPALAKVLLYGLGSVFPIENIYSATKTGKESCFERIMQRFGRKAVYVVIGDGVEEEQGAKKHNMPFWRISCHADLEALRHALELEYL
Target sequence (Q15475 whole entry, looked up): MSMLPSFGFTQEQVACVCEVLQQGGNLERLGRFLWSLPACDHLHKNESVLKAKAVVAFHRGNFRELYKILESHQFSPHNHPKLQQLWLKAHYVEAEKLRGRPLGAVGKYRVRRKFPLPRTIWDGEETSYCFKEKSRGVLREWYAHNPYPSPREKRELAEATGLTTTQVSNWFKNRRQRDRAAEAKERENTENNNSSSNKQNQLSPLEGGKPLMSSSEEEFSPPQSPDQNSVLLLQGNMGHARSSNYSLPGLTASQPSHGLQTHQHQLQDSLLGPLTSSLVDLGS
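AlphaScreen with GST-Six1 and His-Eya2 (5X mix: 250 nM and 500 nM), glutathione donor and nickel acceptor beads; buffer 50 mM Tris pH 8.0, 300 mM NaCl, 1 mM TCEP; 1 h at 37 C in the dark.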
S2 tox – cell viability loss in ATXN counter-screen. S2 cells (HEK-293 line with an ATXN2-luciferase reporter) viability, CellTiter-Fluor protease fluorescence, 24 h. Potency, µM (series often up to 56.7 µM), usual class: cytotoxic. hit rate 0.49% among 400,000. AID 651635; note: potency is the fitted concentration of half-maximal effect; nearly all actives have a fitted effect of over 40% in size
HepG2 viability – kills HepG2 cells in TGF-b inhibitor counter-screen | HepG2 CAGA-GFP viability, ATP luminescence, 18 h | Potency, µM (doses to about 46.1 µM), for inactives: at the highest dose activity change, negative = cytotoxicity, usual class: cytotoxic | hit rate 0.76% among 410,000; note: potency is the fitted concentration of half-maximal effect
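HepG2 CAGA-GFP cells (1000/well, DMEM with 1% FBS) received compound, then TGF-beta at 500 pg/mL final, and were incubated 18 hours at 37 degrees C. Viability was read by CellTiter-Glo luminescence. Media-only wells were set as complete cell-killing and DMSO as no toxicity.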
TGFb inhibitor – TGF-b pathway inhibition | Potency, µM (doses to about 46.1 µM), for the others: at the top dose activity, negative = inhibition, actives largely listed as inhibitors | HepG2 CAGA-GFP TGF-b/SMAD3 reporter, GFP fluorescence, 18 h; TGF-beta stimulated, 500 pg/mL final | hit rate 1.2% among 410,000 | AID 588855; note: potency is the fitted concentration of half-maximal effect; % is set by controls: 0 for no effect and ±100 for the full control effect; nearly all actives have a fitted effect of over 65% in size
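HEPG2 CAGA-GFP, 1000 cells/well; 2 h settle, 37 C; cpd via pin tool; TGF-b 500 pg/mL final; 18 h, 37 C; GFP imaging ex488/em500-530; %Activity normalised to -TGF-b and +DMSO controls; CRC fit, curve class.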
ATXN2 expr inh – ATXN2 expression inhibition | HEK-293 ATXN2-luciferase reporter, luminescence, 24 h | Potency, µM (top dose mostly 57 µM), inactives show top-dose activity change, negative = inhibition, actives largely listed as inhibitors | hit rate 0.72% among 360,000 | AID 1745845; note: potency is the fitted concentration of half-maximal effect; % is set by controls: 0 for no effect and ±100 for the full control effect; nearly all actives have a fitted effect of over 55% in size
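ATXN2-luciferase reporter cells (luciferase flanked by upstream and downstream ATXN2 gene portions) were treated 24 h at 37 °C with compounds at up to 57 uM. SteadyGlo luminescence gave expression; GF-AFC fluorescence gave viability.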
Active calls of the source: *; i = inactive; ? = inconclusive; / = no result given. Unless noted, calls come from the whole dose curve; as a rule, active = well fitted curve in the direction sought with a large enough effect; inconclusive = small, poorly fitted or top-dose-only effect, or another doubt; inactive = no such curve, though single readings can be large; an effect the other way counts as inactive or inconclusive.

SMILES	CtBP-E1A inh	Six1-Eya2 blk	S2 tox	HepG2 viability	TGFb inhibitor	ATXN2 expr inh
CC(C)(C)NC(=O)[C@@H]1C[C@@H]2CCCC[C@@H]2CN1C[C@@H](O)[C@H](Cc1ccccc1)NC(=O)[C@H](CC(N)=O)NC(=O)c1ccc2ccccc2n1	-9	-7	32µM*	-43%	?	?
O=C(CCc1ccccc1)NC(c1cccs1)c1cc(Cl)c2cccnc2c1O (configuration not stated)	24	-2	/	-1%	?	13µM*
Cc1ccc(/C=C2/CNC/C(=C/c3ccc(C)cc3)C2=O)cc1	-9	1	?	-51%	10µM*	?
COc1cccc(-c2cnc3c(NC=O)cc(-c4cc(C)c(O)c(C)c4)cn23)c1	-28	-27	?	-20%	16%	?
O=C(NNC(=S)NC(=O)c1ccccc1[N+](=O)[O-])c1ccccc1O	-94*	-74*	i	-4%	5%	-10%
O=C(c1cccs1)c1no[n+]([O-])c1C(=O)c1cccs1	2	0	28µM*	-41%	25µM*	?
COC(=O)C(Cc1ccccc1)NC(=O)C(CC(C)C)NC(=O)OC(C)(C)C (configuration not stated)	-6	4	?	-10%	-38%	1%
N#Cc1ccc(C(=O)NCC(c2ccco2)N2CCCCC2)cc1 (configuration not stated)	5	-5	i	3%	-6%	4%
O=C(Nc1c(Cl)cc2c(c1Cl)Cc1cc([N+](=O)[O-])ccc1-2)C(Cl)Cl	-8	-10	?	-56%	7.1µM*	12%
Cc1c(Oc2ccc(C(F)(F)F)cc2[N+](=O)[O-])ccc2c3c(c(=O)oc12)CCC3	0	3	i	6%	14%	6%
COC(=O)CNC(c1ccccc1)c1cc(Br)ccc1NC(=O)CCN1CCOCC1 (configuration not stated)	/	13	?	22µM*	18µM*	/
CN(C)CCCN(C(=O)/C=C/c1cccs1)c1nc2c(F)cccc2s1	-17	17	?	13µM*	18µM*	?
O=S(=O)(Nc1ccc(-c2csc(-c3ccccc3)n2)cc1)c1ccccc1	-12	-13	?	14µM*	?	-38%
COc1cccc(Nc2nc(C(N)Cc3ccccc3)cs2)n1 (configuration not stated)	-25	-19	?	-95%	11µM*	?
CCOc1ccccc1/C=C/c1onc(C)c1S(=O)(=O)N1CCC(C(=O)N(CC)CC)CC1	/	9	?	5%	?	/
COc1cc(/C=N/O)ccc1OCc1ccc(C(=O)O)cc1	-3	-12	i	-32%	9%	0.71µM*
Cc1[nH]n2c(=O)cc(-c3ccc(Cl)cc3)nc2c1-c1ccccc1	/	/	i	-43%	10µM*	3.5µM*
CCCCNC1C(CC)C(CCC)C(C#N)(C#N)C1(C#N)C#N (configuration not stated)	6	-6	?	-54%	10µM*	-35%
Cc1cc(/C=C(/C#N)c2nc3ccccc3[nH]2)c(C)n1-c1ccccc1C(=O)O	0	?	/	13%	24%	-16%
O=C(CN(C1CCCCC1)S(=O)(=O)c1ccc(F)cc1)NCC1CCCO1 (configuration not stated)	-15	4	?	7.1µM*	4.5µM*	-6%
Cc1nc2ncccn2c1-c1csc(Nc2ccccc2)n1	7	-80*	i	-25%	?	24%
Cc1ccc(C(=O)Nc2ccc(S(=O)(=O)N3CCCC3)cc2)o1	-1	-2	i	5%	0%	2%
CC(=O)c1ccc(NC(=O)c2cn(-c3ccccc3)nc2-c2ccncc2)cc1	-2	4	?	-14%	-12%	1%
CC(=O)c1cccc(NC(=O)C(C)OC(=O)c2ccc(S(C)(=O)=O)c([N+](=O)[O-])c2)c1 (configuration not stated)	/	/	/	14µM*	11µM*	/
Cc1nc(C)c(CC(=O)N2CCOc3ccc(CN4CCN(c5ccccn5)CC4)cc3C2)s1	/	/	i	/	/	/

Compound activity as filed in PubChem.
